An excerpt weighted towards active compounds, which were near 1.9% of everything screened.
PABP polyA inh = blocks human PABP binding to poly(A) RNA | P11940 | fluorescence polarization | calls only at 35 µM | hit rate 1% among 290,000;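 further: calls also rest on retests at 20 µM and on dose response follow-up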
Target sequence (P11940 whole entry, looked up): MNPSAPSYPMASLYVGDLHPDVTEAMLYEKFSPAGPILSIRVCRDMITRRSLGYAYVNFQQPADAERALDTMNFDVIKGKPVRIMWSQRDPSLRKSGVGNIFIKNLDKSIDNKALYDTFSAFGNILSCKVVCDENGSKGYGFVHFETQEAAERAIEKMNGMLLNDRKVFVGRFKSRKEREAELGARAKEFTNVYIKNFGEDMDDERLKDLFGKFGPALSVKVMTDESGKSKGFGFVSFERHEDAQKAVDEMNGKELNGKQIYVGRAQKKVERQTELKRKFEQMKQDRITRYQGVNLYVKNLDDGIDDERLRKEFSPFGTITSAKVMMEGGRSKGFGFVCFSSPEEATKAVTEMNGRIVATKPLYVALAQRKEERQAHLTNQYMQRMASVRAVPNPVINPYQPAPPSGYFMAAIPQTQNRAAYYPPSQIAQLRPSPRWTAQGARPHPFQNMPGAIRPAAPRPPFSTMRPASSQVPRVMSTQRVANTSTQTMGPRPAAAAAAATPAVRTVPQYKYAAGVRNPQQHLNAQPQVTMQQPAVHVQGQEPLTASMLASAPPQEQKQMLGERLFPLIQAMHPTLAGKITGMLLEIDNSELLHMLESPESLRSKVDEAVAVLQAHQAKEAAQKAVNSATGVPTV
eIF4H inh = inhibitors of RNA binding by human eIF4H. Q15056. eIF4H fluorescence polarization binding assay. inhibition, % at 35 µM. hit rate 0.94% among 290,000;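 further: calls also rest on retests at 20 µM and on dose response follow-up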
eIF4E-4G inh = inhibitors of eIF4E and eIF4G interaction in translation initiation | inhibition, % at 21.7 µM | hit rate 0.37% among 220,000 | TR-FRET eIF4E-eIF4GI(517-606) binding, 2 h | P63073+Q04637;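 active means inhibition above about 30%, limit read from the data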
14-3-3 Bad inh = disrupts binding of bovine 14-3-3 zeta to phospho-Bad peptide | P63103 | TR-FRET 14-3-3zeta/Dy647-pBad peptide displacement, 1 h | inhibition, % at 21.7 µM | hit rate 0.71% among 220,000 | AID 781;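 active means inhibition above about 70%, limit read from the data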
MLLE-PAM2 inh = inhibitors of microRNA-mediated deadenylation, human PABP1 MLLE binding; GST-MLLE / FITC-PAM2 fluorescence polarization; P11940; hit rate 0.36% among 360,000; inhibition, % at 20 µM; in the data active means inhibition above about 35%, passing the limit was not always enough
Large screens that a line does not name were inactive; ! = a repeat was not active; [ ] = another dose, or the depositor's remark. Unless noted, how the calls were made is not given here.

CCN1C=C(Cc2cccs2)C2=C(C1)C(c1cccs1)C(C#N)=C(N)O2 (centres undefined)	PABP polyA inh active, eIF4H inh 93.3
CCN(C[C@H]1N[C@@](CC)(C(=O)OC)[C@H]2C(=O)N(Cc3ccccc3)C(=O)[C@@H]12)C(=O)c1ccccc1	none (no result: PABP polyA inh, eIF4H inh, eIF4E-4G inh, 14-3-3 Bad inh)
CC(=O)c1c(C)[nH]c(C(=O)OCC(=O)Nc2ccc([N+](=O)[O-])cc2Cl)c1C	PABP polyA inh active
O=C(O)c1c(Cl)c(Cl)c(Cl)c(Cl)c1C(=O)OCC1CCCO1 (centres undefined)	none (no result: PABP polyA inh, eIF4H inh, eIF4E-4G inh, 14-3-3 Bad inh)
COc1ccc(C(=O)N2C(=S)NC(=O)/C2=C\c2ccc(C)cc2)cc1	14-3-3 Bad inh 83.9[fluorescence artefact?]
CCCOc1cc(N)ccc1C(=O)OCCN(CC)CC	none (no result: PABP polyA inh, eIF4H inh, eIF4E-4G inh, 14-3-3 Bad inh)
O=C(CNC(=O)OCc1ccccc1)NCC(=O)Oc1ccc([N+](=O)[O-])cc1	none (no result: PABP polyA inh, eIF4H inh, eIF4E-4G inh, 14-3-3 Bad inh)
O=C(Cn1cc(C(F)(F)F)ccc1=O)NC1CCCC1	none (no result: PABP polyA inh, eIF4H inh, eIF4E-4G inh, 14-3-3 Bad inh)
COCCCn1c(SCC(=O)N2CCOCC2)nc2cc(Cl)ccc2c1=O	none (no result: PABP polyA inh, eIF4H inh, eIF4E-4G inh, 14-3-3 Bad inh)
Oc1cccc2cnccc12	none
O=C(O)c1cccc(-n2cccc2/C=C2/NC(=O)N(c3ccc(Cl)cc3)C2=O)c1	PABP polyA inh inconclusive, eIF4H inh inconclusive, eIF4E-4G inh 70.5, 14-3-3 Bad inh 93.9
O=C(CCN1C(=O)/C(=C/c2ccc3c(c2)OCO3)SC1=S)NNC(=O)c1cccnc1	14-3-3 Bad inh 71
Cc1cccc(C(=O)OCN2C(=O)c3ccccc3C2=O)c1[N+](=O)[O-]	none (no result: eIF4E-4G inh, 14-3-3 Bad inh)
Cc1ccc(C)n1-c1cccc(C(=O)O)c1	PABP polyA inh active, eIF4H inh 91 (no result: MLLE-PAM2 inh)
CCNC(=O)C1CCCN(C(=O)c2ccc3ccccc3c2)CC1 (centres undefined)	none (no result: PABP polyA inh, eIF4H inh, eIF4E-4G inh, 14-3-3 Bad inh)
COc1ccc2c3c(cccc13)N(C)N=C2C	PABP polyA inh inconclusive, eIF4H inh 100, MLLE-PAM2 inh 95
O=c1c2ccc([N+](=O)[O-])c3cccc(c32)c2nc3ccccc3n12	none (no result: MLLE-PAM2 inh)
Cc1nn(-c2ccccc2)c2nc(-c3ccco3)cc(C(=O)O)c12	PABP polyA inh active, eIF4H inh 88
O=C1Nc2ccccc2SC(c2ccccc2)C1O (centres undefined)	PABP polyA inh active, eIF4H inh inconclusive, eIF4E-4G inh 35.7
COc1ccc(NC(=S)Nc2cccc(Cl)c2)cc1OC	MLLE-PAM2 inh 37
Cc1ccc(NC(=O)CN2C(=O)S/C(=C/c3ccc(-c4cccc(C(=O)O)c4)o3)C2=O)cc1	PABP polyA inh active, eIF4E-4G inh 43, 14-3-3 Bad inh 88
CCn1c(=O)c(-[n+]2ccccc2)c(O)c2ccccc21	14-3-3 Bad inh 72.2
CC(NC(=O)OCc1ccccc1)C(=O)NCC(=O)NC(Cc1ccc(OC(C)(C)C)cc1)C(=O)OC(C)(C)C (centres undefined)	none
CCC(CC)c1ncc[nH]1	none
COc1cc(C2Nc3cccc4cccc(c34)N2)cc(OC)c1OC(C)=O	PABP polyA inh active, eIF4H inh 89.0
O=C(O)c1ccc(Nc2cc(Cl)c3nonc3c2[N+](=O)[O-])cc1	MLLE-PAM2 inh 39
COCC1CCCN(C(=O)c2ccc3nc(Cc4cccc(Cl)c4)oc3c2)C1 (centres undefined)	none (no result: eIF4E-4G inh, 14-3-3 Bad inh)
O=C(O)c1ccc(COc2ccccc2/C=C2\NC(=O)N(Cc3ccc(F)cc3)C2=O)cc1	none
COc1cc(C2C(C#N)=C(N)Oc3cc(C)oc(=O)c32)cc2c1OCO2 (centres undefined)	PABP polyA inh active, eIF4H inh 69
O=C(Nc1cccs1)Nc1c(F)c(F)c(F)c(F)c1F	MLLE-PAM2 inh 43
COC(=O)CCCC1=CC2=CC(=O)C(C)(OC(=O)c3cccs3)C(=O)C2=CN1C1CCCC1 (centres undefined)	none
COc1ccc(/C=C2/C(=N)N3C(=NC2=O)Sc2cc(S(C)(=O)=O)ccc23)cc1OC	none (no result: MLLE-PAM2 inh)
O=C1CCCC2=C1C(c1ccco1)Nc1ccc(C(=O)c3ccccc3)cc1N2 (centres undefined)	PABP polyA inh active, eIF4H inh 82 (no result: eIF4E-4G inh, 14-3-3 Bad inh)
Cc1ccn2c(NC(=O)c3ccccc3)c(-c3cccs3)nc2c1	14-3-3 Bad inh 70[fluorescence artefact?]
CN1C(=O)c2ccc(N3CCCC3)cc2C1=O	PABP polyA inh active, eIF4H inh 72
Cc1ccn2c(NC3CCCC3)c(-c3cccs3)nc2c1	PABP polyA inh active, eIF4H inh 53
CC(NC(=O)Nc1nnc(C(F)(F)F)s1)N1C(=O)C2C3C=CC(C3)C2C1=O (centres undefined)	14-3-3 Bad inh 79
COc1ccc(S(=O)(=O)C(C#N)c2nc3ccccc3nc2N2CCC(C)CC2)cc1 (centres undefined)	PABP polyA inh active, eIF4H inh 64 (no result: eIF4E-4G inh, 14-3-3 Bad inh, MLLE-PAM2 inh)
C[C@@H]1CN([C@@H](C)CO)C(=O)CCCn2nncc2CO[C@@H]1CN(C)C(=O)c1ccc(N2CCN(C)CC2)cc1	none (no result: PABP polyA inh, eIF4H inh, eIF4E-4G inh, 14-3-3 Bad inh)
CCOC(=O)C1=C(C)N(c2ccc(C)c(C)c2)C(=O)/C1=C\c1ccco1	none
CC(C)NC(=S)N/N=C1\CCCCc2ccccc21	none
OCc1ccccc1SSc1ccccc1CO	MLLE-PAM2 inh 41 (no result: PABP polyA inh, eIF4H inh, eIF4E-4G inh, 14-3-3 Bad inh)
Cc1ccc(S(=O)(=O)NC(=S)NC2CCCCC2)cc1	MLLE-PAM2 inh 47
ON=Cc1ccnc2ccccc12	none (no result: PABP polyA inh, eIF4H inh, eIF4E-4G inh, 14-3-3 Bad inh)
O=C(O)c1cccc(-n2cccc2/C=C2/NC(=O)N(c3cccc(Cl)c3)C2=O)c1	PABP polyA inh active, eIF4H inh 96.6
COc1ccc(CN2CCOCC2)cc1	14-3-3 Bad inh 74
Nc1c(/C=C2/C=CC(=O)C(O)=C2)c(=O)nc2sc(CC(=O)N3CCOCC3)nn12	none (no result: PABP polyA inh, eIF4H inh, eIF4E-4G inh, 14-3-3 Bad inh)
CCOC(=O)C1=C(O)/C(=C\c2cccc(OC)c2)N=C1C	none
O=C(COC(=O)c1cncc(Br)c1)NCc1ccccc1Cl	PABP polyA inh active
COc1ccc(OC)c2sc(N(CCCN(C)C)C(=O)CCS(=O)(=O)c3ccccc3)nc12	MLLE-PAM2 inh 43.4 (no result: PABP polyA inh, eIF4H inh, eIF4E-4G inh, 14-3-3 Bad inh)
COc1ccc(-c2nc(CS(=O)(=O)CC(=O)NCc3ccc(F)cc3)c(C)o2)cc1	none (no result: eIF4E-4G inh, 14-3-3 Bad inh)
O=S(=O)(NC(=S)NC1CCCCC1)c1ccc(Cl)cc1	none
O=C(O)CN1C(=O)/C(=C\c2cc([N+](=O)[O-])ccc2OCc2ccccc2Cl)SC1=S	PABP polyA inh active, eIF4H inh 45 (no result: eIF4E-4G inh, 14-3-3 Bad inh)
Cc1ccc(-c2nn(CC(=O)NCc3cc(-c4nn(C)c(=O)c5ccccc45)ccc3C)c(=O)c3ccccc23)cc1	14-3-3 Bad inh 71.7
Fc1ccc(-n2c(CN3CCCCC3)n[nH]c2=S)cc1	none
Cc1cc([N+](=O)[O-])nn1CC(=O)N/N=C/c1ccccc1F	PABP polyA inh active, eIF4H inh 58
CC(=O)N1CCN(S(=O)(=O)c2cccc(C(=O)NNC(=O)c3ccc(Br)cc3)c2)CC1	none (no result: PABP polyA inh, eIF4H inh, eIF4E-4G inh, 14-3-3 Bad inh)
Cc1ccccc1NC(=O)/C(C#N)=C/c1ccc(-c2ccc(Cl)c(C(=O)O)c2)o1	none (no result: eIF4E-4G inh, 14-3-3 Bad inh)
COc1ccc(Cc2c(O)nc(SCC(=O)NC34CC5CC(CC(C5)C3)C4)[nH]c2=O)cc1	MLLE-PAM2 inh 40.8!
CCOC(=O)c1c(N2C(=O)CC(Sc3ccccc3C(=O)O)C2=O)sc2c1CCCC2 (centres undefined)	MLLE-PAM2 inh 49.5
COC1=CC(=NCl)C=CC1=NCl	MLLE-PAM2 inh 41.5 (no result: PABP polyA inh, eIF4H inh, eIF4E-4G inh, 14-3-3 Bad inh)
COCc1c(C(=O)N2CCN(Cc3nc4ccccc4s3)CC2)oc2ccccc12	none (no result: PABP polyA inh, eIF4H inh, eIF4E-4G inh, 14-3-3 Bad inh)
Nc1cc(Nc2ccccc2)c2nonc2c1[N+](=O)[O-]	MLLE-PAM2 inh 56 (no result: eIF4E-4G inh, 14-3-3 Bad inh)
Oc1cc2c(cc1C(c1ccc(Cl)c(Cl)c1)N1CCCC1)OCO2 (centres undefined)	eIF4E-4G inh 38
O=S(=O)(Nc1ccccn1)c1ccc(Cl)cc1	none
O=C(Nc1cc(Cl)cc(Cl)c1)C(c1ccccc1)N1CCCCC1 (centres undefined)	none
CCC[n+]1c2ccccc2cc2ccccc21	PABP polyA inh active (no result: eIF4E-4G inh, 14-3-3 Bad inh)

Screens from PubChem.
